USP2a inh: qHTS Assay for Inhibitors of Ubiquitin-specific Protease USP2a Using CHOP2 as the Reporter; Ubiquitin carboxyl-terminal hydrolase 2 (Homo sapiens), O75604; USP2 core, Ub-CHOP2 coupled fluorogenic reporter, 485/531; Potency, µM (top dose mostly 38.3 µM), most hits filed as inhibitors; 330,000 tested, 0.01% active
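USP2 core (10nM final) preincubated 30min RT with compound in 20mM Tris-HCl pH 8.0, 2mM CaCl2, 2mM beta-mercaptoethanol, 0.05% CHAPS; 25nM Ub-CHOP2 plus 25nM reporter substrate added, fluorescence (Ex485/Em531) read after 60min.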
Mm-Cpn inhibitor: Inhibitors of TCP-1 ring complex (TRiC) of Methanococcus maripaludis (MmCpn): qHTS | Chaperonin Mm-Cpn (Methanococcus maripaludis) | purified Mm-Cpn ATPase, ADP Transcreener TR-FRET | Potency, µM (series often up to 76.9 µM), hits mostly inhibitors | 330,000 tested, 0.031% active | AID 504842, 2011; also: nearly all actives have a fitted effect of over 80% in size
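Purified archaeal chaperonin (25 nM final) was preincubated with compound for 10 min at 37°C, then ATP (10 uM final) was added for 30 min at 37°C in Tris pH 7.4/KCl/MgCl2/DTT buffer. ADP was quantified by HTRF Transcreener TR-FRET.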
a7 integrin act: qHTS for Activators of Integrin-Mediated Alleviation for Muscular Dystrophy | alpha7betagal myoblasts, beta-gal FDG fluorescence, 48 h | 350,000 tested, 0.064% active | Potency, µM (titrated, usually from 38.3 µM), usual class: activators; also: nearly all actives have a fitted effect of over 60% in size
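alpha7betagal+/- myoblasts (passage 13, 250/well) treated 48 h at 37C with compounds at 1:260 dilution of DMSO stock. Lysed, then beta-galactosidase activity read as FDG fluorescence (ex 480/em 540) after 30 min, with pre-read for autofluorescence.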
p53 reactivation: qHTS assay for re-activators of p53 using a Luc reporter; 320,000 tested, 0.063% active; Potency, µM (top dose mostly 92.2 µM), hits mostly activators; H1299 p53-A138V BP100-luciferase reporter, luminescence, 24 h; also: nearly all actives have a fitted effect of over 45% in size
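p53-null H1299 cells stably carrying temperature-sensitive p53-A138V and a BP100-luciferase reporter were pinned with compounds (4-point, 1:5 series) and held 24 hrs at 37 deg C. Luminescence was read 10 min after detection reagent.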
Eya2 inh: qHTS Assay for Inhibitors of the Phosphatase Activity of Eya2 | recombinant Eya2, OMFP fluorescence dephosphorylation (OMFP is methylfluorescein phosphate) | Potency, µM (titrated, usually from 76.9 µM), actives largely listed as inhibitors | 330,000 tested, 0.006% active
Target sequence (O00167 whole entry, looked up): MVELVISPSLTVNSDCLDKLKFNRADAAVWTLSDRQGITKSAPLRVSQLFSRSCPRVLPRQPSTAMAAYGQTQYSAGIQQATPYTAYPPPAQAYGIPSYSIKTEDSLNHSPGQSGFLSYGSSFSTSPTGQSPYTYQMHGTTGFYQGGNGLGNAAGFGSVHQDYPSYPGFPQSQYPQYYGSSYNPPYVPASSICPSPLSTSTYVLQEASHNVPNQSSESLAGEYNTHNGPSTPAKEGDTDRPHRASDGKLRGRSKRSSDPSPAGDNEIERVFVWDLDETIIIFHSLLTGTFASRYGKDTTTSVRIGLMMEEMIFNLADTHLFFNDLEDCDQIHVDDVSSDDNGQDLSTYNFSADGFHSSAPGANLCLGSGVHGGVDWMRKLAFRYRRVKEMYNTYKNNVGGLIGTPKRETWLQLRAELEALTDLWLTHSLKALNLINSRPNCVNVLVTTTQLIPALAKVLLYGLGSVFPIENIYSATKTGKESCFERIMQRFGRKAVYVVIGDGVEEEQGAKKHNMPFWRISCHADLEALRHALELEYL
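Eya2 (0.2 uM) preincubated 10 min at ambient with compound, then OMFP substrate added at 50 uM; 10 min reaction in 50 mM HEPES pH 7.5, 50 mM NaCl, 5 uM MgCl2, 0.05% BSA, 1 mM DTT. Fluorescence read at Ex 485/Em 525 nm.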
ClpP mod: qHTS Assay for Activators of ClpP; 340,000 tested, 1.9% active; Potency, µM (doses to about 57.5 µM); purified B. subtilis ClpP, FRET peptide cleavage, 20 min; active = well fitted falling curve with a large enough effect; inconclusive = small, poorly fitted or top-dose-only effect; inactive = no such curve, though single readings can be large or run the other way; also: the source files actives as falling curves though it sought activators and does not explain the sign; nearly all actives have a fitted effect of over 65% in size
Target sequence (P80244 whole entry, looked up): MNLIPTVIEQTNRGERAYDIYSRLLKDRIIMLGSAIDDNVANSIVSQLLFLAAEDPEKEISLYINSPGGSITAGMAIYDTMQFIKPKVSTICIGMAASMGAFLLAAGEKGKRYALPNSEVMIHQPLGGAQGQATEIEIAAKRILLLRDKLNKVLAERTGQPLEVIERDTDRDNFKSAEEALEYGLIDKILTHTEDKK
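ClpP 10 microg/mL final, pH 8 Tris/KCl buffer with BSA, glycerol, Tween-20; compound pinned in; FRET-FV substrate; RT 20 min; Ex320/Em430; ΔFRET vs ADEP 5.8 microM, DMSO, no enzyme.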
Each line names hits and unclear results; the compound was inactive in the other large screens. Shown is part of a subset that was picked to be rich in hits. Unless noted, calls follow the shape of the dose curve; as a rule, active = well fitted curve in the direction sought with a large enough effect; inconclusive = small, poorly fitted or top-dose-only effect, or another doubt; inactive = no such curve, though single readings can be large; an effect the other way counts as inactive or inconclusive.

Cc1oc(-c2ccc(C(=O)Nc3ccc(F)cc3F)cc2)nc1COc1ccccc1	none (no result: USP2a inh, Mm-Cpn inhibitor, a7 integrin act, p53 reactivation, Eya2 inh)
COc1ccc2oc(C(=O)OCC(=O)N(C)Cc3ccccc3)c(C)c2c1	ClpP mod 28µM
O=C(Oc1ccc(F)cc1)c1nc(SCc2ccccc2F)ncc1Cl	none (no result: USP2a inh, Mm-Cpn inhibitor, a7 integrin act, p53 reactivation, Eya2 inh)
COc1cc(Cl)c(C)cc1NC(=O)c1cnc2c(-c3cccc(C)c3)c(C)nn2c1C	none (no result: USP2a inh, Mm-Cpn inhibitor, a7 integrin act, p53 reactivation, Eya2 inh)
COc1ccc2oc(C(=O)OCC(=O)N(Cc3ccccc3)C(C)C)c(C)c2c1	ClpP mod 32µM
COc1cc2c(NC3CCN(C)CC3)nc(N3CCCN(C)CC3)nc2cc1OCCCCCN(C)C	none (no result: USP2a inh, Mm-Cpn inhibitor, a7 integrin act, p53 reactivation, Eya2 inh)
COc1ccc(C2Nc3ccccc3C(=O)N2Cc2ccco2)cc1CN1C(=O)c2ccccc2C1=O (centres undefined)	none
Nc1ncnc2c1nc(Sc1ccc(Cl)cc1)n2[C@H]1OC2COP(=O)(O)O[C@H]2[C@@H]1O (some centres undefined)	none (no result: USP2a inh, Mm-Cpn inhibitor, a7 integrin act, p53 reactivation, Eya2 inh)
Cn1c(=O)c2c(nc(N/N=C/c3ccncc3)n2Cc2ccccc2)n(C)c1=O	none
CCCOc1ccc(-c2nc(C#N)c(N3CCN(CC)CC3)o2)cc1	USP2a inh inconclusive, ClpP mod 28.2µM
COC(=O)c1cc2oc3ccccc3c2n1Cc1ccccc1Cl	none (no result: USP2a inh, Mm-Cpn inhibitor, a7 integrin act, p53 reactivation, Eya2 inh)
O=C1[C@H](Cc2ccccc2)NC/C=C\C[C@@H](c2ccc(Cl)cc2)N1Cc1ccccc1	none (no result: USP2a inh, Mm-Cpn inhibitor, a7 integrin act, p53 reactivation, Eya2 inh)
CNC(=O)c1ccc2nc(-c3ccco3)c(-c3ccco3)nc2c1	none (no result: USP2a inh, Mm-Cpn inhibitor, a7 integrin act, p53 reactivation, Eya2 inh)
COC(=O)c1cc2oc3ccccc3c2n1Cc1c(F)cccc1Cl	ClpP mod 2.51µM (no result: USP2a inh, Mm-Cpn inhibitor, a7 integrin act, p53 reactivation, Eya2 inh)
COc1ccc2[nH]c(=O)c(CN(c3ccccc3)S(=O)(=O)c3ccccc3)cc2c1	p53 reactivation inconclusive
COc1ccc(-c2nc3ccccc3s2)cc1O	none
CN(C)c1ccc(C2C=Cc3ccccc32)c2ccccc12 (centres undefined)	none (no result: USP2a inh, Mm-Cpn inhibitor, a7 integrin act, p53 reactivation, Eya2 inh)
COc1cccc(C(=O)Nc2nc(-c3nnn(-c4ccccc4C(F)(F)F)c3C)ns2)c1	none (no result: USP2a inh, Mm-Cpn inhibitor, a7 integrin act, p53 reactivation, Eya2 inh)
Cc1ccc(C)c(-n2c(N)c(C#N)c3nc4ccccc4nc32)c1	none (no result: USP2a inh, Mm-Cpn inhibitor, a7 integrin act, p53 reactivation, Eya2 inh)
COc1ccc(-n2nc3c(c2NC(=O)C(C)Oc2ccccc2)CS(=O)C3)cc1 (centres undefined)	ClpP mod 32µM
CCCOc1ccc(-c2nc(C#N)c(N3CCc4ccccc4C3)o2)cc1	ClpP mod 15.8µM
CCN(CC)S(=O)(=O)c1ccc2[nH]cc(C(=O)NCCCN3CCCCC3)c(=O)c2c1	ClpP mod 28.2µM
COc1ccccc1NC(=O)Cn1c(=O)n(Cc2ccco2)c(=O)c2oc3ccccc3c21	ClpP mod 32µM (no result: USP2a inh, Mm-Cpn inhibitor, a7 integrin act, p53 reactivation, Eya2 inh)
COc1cc(OC)c(OC)cc1/C=C/c1ccc2ccccc2n1	none (no result: USP2a inh, Mm-Cpn inhibitor, a7 integrin act, p53 reactivation, Eya2 inh)
O=C(NNC(=O)c1cc2ccccc2cc1O)Nc1ccc(Br)cc1	a7 integrin act inconclusive, ClpP mod 28µM
O=C(O)CCc1nc2ccccc2n(CCc2ccccc2)c1=O	ClpP mod inconclusive
COc1ccc(Nc2ncnc3ccc(C)cc23)cc1	a7 integrin act 3.55µM
CCCC1C2CN(C(C)C)CC=C2C(C#N)=C(N)C1(C#N)C#N (centres undefined)	ClpP mod 28µM
O=C(O)CCc1nn2c3ccccc3nc2n(CCN2CCCCC2)c1=O	ClpP mod 17.8µM
CCOC(CCNC(=O)c1cn(CC(C)C)c(=O)c2c1c1ccccc1n2C)OCC	none (no result: ClpP mod)
CCOc1ccc(-c2nc(C#N)c(N3CCN(C)CC3)o2)cc1	ClpP mod inconclusive
CN(CCC#N)S(=O)(=O)c1ccc2[nH]cc(C(=O)NCCc3ccccc3)c(=O)c2c1	ClpP mod 28.2µM
Cc1cccc(NC(=O)N2CCCC2C(=O)NCc2cccs2)c1 (centres undefined)	ClpP mod 18µM
c1ccc(-c2ccc(-c3csc4ncnc(Sc5nnnn5-c5ccccc5)c34)cc2)cc1	none (no result: USP2a inh, Mm-Cpn inhibitor, a7 integrin act, p53 reactivation, Eya2 inh)
CCNc1nc(C#N)nc(NCC)n1	none (no result: USP2a inh, Mm-Cpn inhibitor, a7 integrin act, p53 reactivation, Eya2 inh)
CN1CC=C2C(C#N)=C(N)C(C#N)(C#N)[C@H](c3cccs3)[C@H]2C1	none
COc1ccc(-c2[nH]c(-c3cccc(OC)c3)nc2SCC(=O)Nc2ccc3c(c2)OCO3)cc1	none (no result: USP2a inh, Mm-Cpn inhibitor, a7 integrin act, p53 reactivation, Eya2 inh)
COc1cc2c(cc1OC)CN(C(=O)CSc1ccccc1C)CC2	ClpP mod 22.4µM
Cc1cc(C)cc(NC(=O)c2ccc3c(O)c(S(=O)(=O)c4ccccc4)c(=O)[nH]c3c2)c1	none (no result: USP2a inh, Mm-Cpn inhibitor, a7 integrin act, p53 reactivation, Eya2 inh)
COc1ccc(-n2nnnc2/C=C/Nc2cc(C(F)(F)F)ccc2OC)cc1	ClpP mod 28µM
COc1ccc(-c2nc(C#N)c(NCCc3ccccc3)o2)cc1OC	p53 reactivation inconclusive, ClpP mod 6.3µM
COc1cc(Cl)cc(/C=C/c2ccc3ccccc3n2)c1OC(C)=O	p53 reactivation inconclusive, ClpP mod 25µM
CCOC(=O)NN1C(=O)c2ccccc2NC1c1ccc(OC)cc1 (centres undefined)	ClpP mod 32µM
COc1cc(-c2nc3ccccc3s2)ccc1O	p53 reactivation inconclusive, ClpP mod 8.91µM
O=c1c2c(nc3cc(-c4cccc(Cl)c4)[nH]n13)CCC2	p53 reactivation inconclusive, ClpP mod 28.2µM
Cc1ccc(NC(=O)N2CCCC2C(=O)NCc2cccs2)cc1 (centres undefined)	none

Source: PubChem (National Center for Advancing Translational Sciences (NCATS))
